Screening data deposited in PubChem BioAssay by several laboratories.
PolyA inhibitor = polyadenylation inhibitors in yeast reporter cells, primary screen, luminescence, S. cerevisiae; S. cerevisiae SKY197-pL101 polyadenylation reporter, beta-gal luminescence; efflux-impaired pdr1/pdr3 knockout yeast; score 100 = 6 SD above DMSO; activity score, % at 12 µM; hit rate 0.02% among 300,000; AID 1875, 2009;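 active = lowest replicate activity score at least 50, where 100 means six control SD above control mean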;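 note: yeast exposed to compound for 9 h at 30 °C; higher score means more reporter readthrough which indicates perturbed polyadenylation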
dFosB activator = activators of delta FosB homodimer, primary screen, biochemical, fluorescence polarization, TAMRA-CDK5 oligo, single point | hit rate 0.99% among 340,000 | purified delta FosB; percent of positive-control signal above neutral wells | activation, % at 25 µM | Protein FosB (Mus musculus), P13346;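 active = mean activation above about 17%, with every replicate also reaching it, limit read from the data, passing the limit was not always enough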
Target sequence (P13346 whole entry, looked up): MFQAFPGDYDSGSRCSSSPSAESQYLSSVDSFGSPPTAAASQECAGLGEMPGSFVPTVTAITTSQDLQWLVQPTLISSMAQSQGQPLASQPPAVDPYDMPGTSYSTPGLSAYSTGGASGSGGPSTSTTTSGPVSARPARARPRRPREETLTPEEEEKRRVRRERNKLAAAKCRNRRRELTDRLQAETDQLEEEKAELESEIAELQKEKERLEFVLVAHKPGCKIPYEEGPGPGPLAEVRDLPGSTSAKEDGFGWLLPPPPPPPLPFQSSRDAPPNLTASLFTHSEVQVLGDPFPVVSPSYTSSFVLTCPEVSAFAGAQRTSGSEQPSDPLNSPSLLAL
NALP1 yeast inh = NALP1 inflammasome inhibitors in reconstituted yeast, colorimetric, S. cerevisiae, triplicate retest; hit rate 0.61% among 280,000; S. cerevisiae NALP1/ASC/caspase-1 growth, X-gal OD620, 72 h; inhibition, % at 10 µM; in the data active = inhibition mostly above about 24%, no sharp cut-off; inactive = mostly below about 32%
ZTA DNA inh = counter-screen for EBNA-1 inhibitors: inhibitors of Epstein-Barr virus ZTA; ZTA-DNA binding, fluorescence polarization; inhibition, % at 11 µM; hit rate 0.15% among 320,000; in the data active = inhibition above about 33%
NALP3 yeast inh = NALP3 inflammasome inhibitors in reconstituted yeast, primary screen, luminescence, uHTS | inhibition, % at 10 µM | hit rate 0.39% among 330,000 | Yeast reconstituted NLRP3/ASC/caspase-1, beta-gal luminescence, 24 h | AID 2825, 2010;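 active = inhibition of 50% or more; inactive = inhibition below 50%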;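 note: plate controls were induced DMSO wells for no effect and uninduced yeast grown without galactose for full effect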
EBNA-1 inh = EBNA-1 DNA-binding inhibitors, primary screen, biochemical, fluorescence polarization; inhibition, % at 14.8 µM; hit rate 0.34% among 300,000; AID 1950, 2009; in the data active = inhibition above about 28%
NALP3 yeast conf = NALP3 inhibitors retested in yeast, confirmation, luminescence, single concentration; shares compounds with NALP3 yeast inh; yeast expressing human NALP3; inhibition, % at 10 µM; hit rate 81% among 1,300; in the data active = inhibition above about 48%
Casp1 ASC ctr = CASP1-PYCARD signaling inhibition in yeast, confirmatory test, counterassay for NLRP3 inhibitor program, one-dose. shares compounds with NALP3 yeast inh. yeast expressing Caspase-1-ASC, luminescence counter screen. inhibition, % at 10 µM. hit rate 66% among 1,000. AID 488784, 2010
NALP3 retest = NALP3 inhibitors in yeast, repeat test, confirmation, luminescence, single concentration, retest; shares compounds with NALP3 yeast inh; yeast expressing human NALP3, luminescence read-out; inhibition, % at 10 µM; hit rate 53% among 1,000; AID 488794, 2010
* hit, by the source's call; · = not tested or not shown. Most compounds without a hit are left out; they make up all but 2.2% or so of the library. Cut-off read from the data, not from the text of the source, unless noted: active = inhibition above about 50%; inactive = the rest.

SMILES	PolyA inhibitor	dFosB activator	NALP1 yeast inh	ZTA DNA inh	NALP3 yeast inh	EBNA-1 inh	NALP3 yeast conf	Casp1 ASC ctr	NALP3 retest
Cc1cc(C)cc(C(=O)NCCC(=O)NCc2cc(=O)n(C)c(=O)n2C)c1	16	3	10	6	9	1	·	·	·
CCc1ccc(OCC(=O)NCc2ccco2)c(Br)c1	-14	-7	18	10	51*	-6	46	44	46
CCOC(=O)c1cc2c(c(-c3ccccc3)n1)[C@H](CCO)N(S(=O)(=O)C(C)(C)C)C2	·	-1	·	·	·	·	·	·	·
COc1ccccc1CN(C)C(=O)COC(=O)c1cc(C)oc1C	·	-1	·	·	11	·	·	·	·
Cc1ccc(O)c(N=Nc2nccs2)c1	·	3	·	12	90*	·	91*	99*	96*
CC1CCc2c(C(=O)Nc3nccs3)csc2C1 (configuration not stated)	8	-6	30	-5	58*	4	69*	77*	46
Cc1ccnc(NC(=O)c2ccc(OCc3c(C)noc3C)cc2)c1	·	-8	·	·	33	·	·	·	·
CCOc1ccccc1NC(=O)Cc1coc2ccc(C)cc12	-13	-2	6	-14	63*	2	76*	65*	55*
CC1(C)COC(/C=C/c2cccc([N+](=O)[O-])c2)=N1	-3	-4	11	0	55*	-13	62*	74*	57*
COc1cc(S(=O)(=O)N2CCCC2)c(C)cc1C	-6	1	20	3	60*	-10	77*	58*	43
CNC(=O)c1c(O)c2cccc3c2n(c1=O)CCC3	7	-24	0	·	50*	·	64*	39	48
CCOCc1nnc(NC(=O)c2cc(OC)c(OC)c(OC)c2)s1	2	-14	7	12	3	-8	·	·	·
COc1ccc(NS(=O)(=O)c2cccc(NC(=O)c3ccc(S(=O)(=O)N4CCCCCC4)cc3)c2)cc1	20	-1	35	-17	20	13	·	·	·
O=C(Nc1ccc(-c2cn3ccccc3n2)cc1)c1cccs1	-30	2	0	-8	57*	10	76*	72*	62*
COc1ccc(S(=O)(=O)N2N=C(C)Oc3ccccc3C2=O)cc1	2	-4	1	-7	9	-10	·	·	·
CCCCOc1ccc2c(c1)C(=O)c1cc(O)ccc1-2	-18	-12	2	9	61*	4	70*	66*	62*
O=C(/C=C/c1ccccc1Br)c1ccc2c(c1)OCO2	5	-8	-2	1	62*	-16	60*	20	29
CC(=O)c1c[nH]c(C(=O)NC2CCCCCC2)c1	4	1	6	7	8	-3	·	·	·
Clc1ccc(-n2nnnc2Sc2ncnc3sccc23)cc1	-26	-3	·	-3	64*	-6	74*	94*	76*
O=C(Nc1ccccc1)Nc1cc(Cl)cc(Cl)c1	-12	-2	5	-18	56*	-8	77*	68*	78*
O=C1/C(=C/c2ccccn2)SC(=S)N1c1ccc(O)cc1	5	11	·	5	70*	4	75*	56*	49
CC(=O)c1cc(CCC(=O)NC2CCCCCC2)oc1C	30	-13	8	7	3	-2	·	·	·
